Screening results (PubChem)
BAZ2B inh: blocks human BAZ2B | Potency, µM (highest dose often 114 µM), hits mostly inhibitors | AlphaScreen BAZ2B-H3K14Ac peptide displacement | actives 4.4% (n = 360,000) | AID 504333 | Q9UIF8; further: nearly all actives have a fitted effect of over 60% in size
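BAZ2B (50 nM) with biotin-H3(5-23)K14Ac peptide (50 nM) in PBS pH 7.4, 0.01% Tween-20, preformed 30 min, then compound 30 min at room temperature; top concentration 110uM. AlphaScreen streptavidin donor/nickel chelate acceptor beads (10 ug/mL final), 20 min dark, signal read.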
G9a block: blocks human histone lysine methyltransferase G9a | G9a H3K9 monomethylation, AlphaScreen, 2 h | Potency, µM (doses to about 102 µM), usual class: inhibitors | Q96KQ7 | actives 8.8% (n = 350,000); further: nearly all actives have a fitted effect of over 75% in size
Target sequence (Q96KQ7 913-1193 limits assumed): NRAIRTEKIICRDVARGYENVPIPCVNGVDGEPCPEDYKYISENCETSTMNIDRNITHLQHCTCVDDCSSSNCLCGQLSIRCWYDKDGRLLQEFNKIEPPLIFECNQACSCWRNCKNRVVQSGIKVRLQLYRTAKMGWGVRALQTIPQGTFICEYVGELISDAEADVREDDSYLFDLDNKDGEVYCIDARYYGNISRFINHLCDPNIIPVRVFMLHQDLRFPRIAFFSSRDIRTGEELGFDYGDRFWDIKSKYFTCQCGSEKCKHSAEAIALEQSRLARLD
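G9a (20 nM) preincubated 15 min RT with compounds, then 500 nM biotinylated H3K9 peptide and 20 uM SAM added; 2 h RT reaction. Monomethyl-H3K9 product detected by AlphaScreen with anti-H3K9me1 antibody, streptavidin donor and anti-rabbit IgG acceptor beads.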
JMJD2A Tudor inh: inhibitors of human JMJD2A Tudor domain; O75164; AlphaScreen JMJD2A-Tudor / H3K4me3 peptide binding; actives 4.4% (n = 390,000); Potency, µM (series often up to 114 µM), actives largely listed as inhibitors; further: nearly all actives have a fitted effect of over 50% in size
GLS inhibitor: blocks human kidney-isoform glutaminase activity; O94925; GLS enzymatic activity, qHTS titration; Potency, µM (titrated, usually from 45.5 µM), most hits filed as inhibitors; actives 0.21% (n = 410,000); AID 624170
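Read-out is an Amplex red fluorescence increase coupled through glutamate oxidase and HRP, measured before and after 30 min room-temperature incubation. hKGA is in 45 mM KH2PO4 (pH 8.2) with 0.02% Tween-20; glutamine added as 1mM solution.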
HP1b chromo inh: HP1-beta chromodomain-methylated histone interaction inhibition | Potency, µM (top dose mostly 114 µM), most hits filed as inhibitors | AlphaScreen HP1-beta / biotin-H3K9me3 peptide binding | actives 0.56% (n = 390,000); further: nearly all actives have a fitted effect of over 70% in size
Target sequence (P83916 whole entry, looked up): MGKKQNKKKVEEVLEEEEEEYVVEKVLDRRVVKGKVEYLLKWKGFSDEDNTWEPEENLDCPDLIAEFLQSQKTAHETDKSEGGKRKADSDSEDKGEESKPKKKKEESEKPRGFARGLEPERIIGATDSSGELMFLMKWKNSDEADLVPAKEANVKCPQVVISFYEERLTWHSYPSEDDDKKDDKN
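Compound inhibition of the preformed complex between 50 nM HP1-beta and 50 nM biotinylated H3K9me3 peptide was read by AlphaScreen. Buffer was PBS pH 7.4 with 0.01% Tween-20. Incubations ran 30 min at room temperature, with 10 ug/mL donor/acceptor beads.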
A number is an active result; i = inactive; ? = inconclusive; nt = not tested or not shown; [ ] = remark or other dose. An excerpt weighted towards active compounds, which were near 10% of everything screened. The call rests on the fitted dose curve; in most records, active means well fitted curve in the direction sought with a large enough effect; inconclusive means small, poorly fitted or top-dose-only effect, or another doubt; inactive means no such curve, though single readings can be large; an effect the other way counts as inactive or inconclusive.

SMILES	BAZ2B inh	G9a block	JMJD2A Tudor inh	GLS inhibitor	HP1b chromo inh
Cc1ccccc1NC(=S)N/N=C/c1ccc(O)cc1O	8.91µM	i[12.7 µM]	56.2µM	i	?
COc1ccc(C(=O)Oc2cccc3cccnc23)cc1[N+](=O)[O-]	14µM	i	?	i	i
O=C(CSc1cccc[n+]1[O-])Nc1ccc(N2CCOCC2)cc1	i	56µM	nt	nt	nt
C=CCN(CC=C)c1ccc(N2C(=O)C3CCCCC3C2=O)cc1[N+](=O)[O-] (stereo not drawn)	?	22µM	?	i	i
Oc1ccc(N=Cc2ccc(OCc3ccccc3)cc2)cc1	?	2.51µM	?	i	?
Cc1cc(C)nc(N/N=C/c2ccc(Cl)cc2)n1	i	45µM	i	i	i
O=C1S/C(=C/c2ccc(N3CCOCC3)o2)C(=O)N1Cc1ccc(F)cc1	i	7.94µM	89.1µM	i	i
COC(=O)c1ccc(NC(=O)CCn2cnnn2)cc1	i	i	i	i	i
O=C1N(C2CCCC2)C[C@@H]2C[C@@H](c3cccn3-c3ccccn3)N3CCC[C@@]123	i	i	i	i	i
Cc1ccsc1C(=O)N1CCCC(C)(C(=O)NS(=O)(=O)C2CC2)C1 (stereo not drawn)	nt	nt	nt	i	nt
Cc1ccc(NC(=O)Cn2c(=O)n(CC3CCCO3)c(=O)c3ccccc32)cc1 (stereo not drawn)	i	i	i	i	i
Cc1ccccc1NC(=O)CSc1cn(CC(=O)N2CCCCCC2)c2ccccc12	i	i	i	i	i
CCOc1ccc(CCNC(=O)CSc2n[nH]c(N)n2)cc1OCC	i	8.9µM	18µM	i	?
COc1ccc(/C=C2\SC(=S)N(CCCC(=O)Nc3ccccc3C(=O)O)C2=O)cc1OC	i	i	?	i	i
C[C@@H]1CN([C@@H](C)CO)C(=O)CCCn2cc(nn2)CO[C@H]1CN(C)S(=O)(=O)c1ccc(Cl)cc1	nt	nt	nt	i	nt
O=S(=O)(c1ccccc1)N1N=C(c2ccc(Br)cc2)CC1c1ccco1 (stereo not drawn)	i	?	16µM	?	i
Cc1oc(-c2ccc(C(=O)NCc3ccc(Cl)cc3)cc2)nc1CS(=O)(=O)c1ccccc1	i	?	i	i	i
O=C(NNS(=O)(=O)c1ccccc1)c1ccncc1	i	?	10µM	i	i
O=C1OCCN1c1c(-c2ccccc2)c(-c2cccs2)nc2c(-c3ccccc3)cccc12	i	40µM	i	i	i
CCOC(=O)c1cccc(NC(=S)NC(=O)c2cccnc2)c1	i	50µM	i	i	i
COc1cccc(N2CCN(S(=O)(=O)c3cn(C)c(C)n3)CC2)c1	i	i	i	i	i
CCCN(Cc1cccs1)C(=O)Nc1cc(Cl)ccc1C	i	i	i	i	i
O=C(c1cnc2n(c1=O)CCS2)N(C1CCCCC1)C1CCCCC1	i	79.4µM	i	i	i
CCC1CCCCN1Cc1nc2c(c(=O)n(C)c(=O)n2C)n1Cc1c(F)cccc1Cl (stereo not drawn)	nt	nt	i	nt	i
Cc1nn(-c2ccccc2)c2[nH]c(=O)c(CNc3ccc(N4CCOCC4)cc3)cc12	45µM	32µM	?	?	?
SMILES	BAZ2B inh	G9a block	JMJD2A Tudor inh	GLS inhibitor	HP1b chromo inh
CC(C)CC(C(=O)O)N1C(=O)C2C3c4ccccc4C(c4ccccc43)[C@@H]2C1=O (stereo partly drawn)	i	i	i	i	i
O=[S+]([O-])([O-])c1ccc2c(c1)cc([S+](=O)([O-])[O-])c1nn(-c3ccc(/C=C/c4ccc(-n5nc6c([S+](=O)([O-])[O-])cc7cc([S+](=O)([O-])[O-])ccc7c6n5)cc4[S+](=O)([O-])[O-])c([S+](=O)([O-])[O-])c3)nc12	nt	nt	56µM	nt	i
O=C1c2oc3ccc(Cl)cc3c(=O)c2C(c2ccccn2)N1CCCN1CCOCC1 (stereo not drawn)	?	20µM	i	i	i
Cc1ccc(S(=O)(=O)CCNC(=O)Cc2ccccc2)cc1	i	i	20µM	i	i
O=C(CN1CCc2ccccc21)NC(=O)NCc1ccccc1	nt	32µM	i[11.4 µM]	i	i
Cc1ccccc1Nc1c(-c2ccc(Cl)cc2)nc2c(C)cccn12	i	i	i	i	i
COc1ccc(CNC[C@H]2O[C@@H](n3ccc(=O)[nH]c3=O)[C@H](O)[C@@H]2O)cc1	nt	nt	nt	i	nt
O=C(O)C1C2C=CC(O2)C1C(=O)Nc1ccc(S(=O)(=O)N2CCc3ccccc32)cc1 (stereo not drawn)	i	11µM	i	i	i
CCOC(=O)c1nnn(C(CC)C(=O)Nc2ccc(F)cc2)c1C(=O)OCC (stereo not drawn)	i	i	i	i	i
CCOc1ccc(-n2c(-c3ccco3)n[nH]c2=S)cc1	?	3.16µM	5.62µM	i	?
CCOC(=O)c1c(C)c(-c2ccccc2)n(CC(=O)Nc2cc(C)ccc2OC)c1C	i	i	i	i	i
O=C(CSc1nc2nn(-c3ccccc3)c(=O)c-2c2n1CCCCC2)c1ccc(O)c(O)c1	10µM	i[2.33 µM]	11µM	i	28µM
CC(C)C(=O)Nc1ccc(NC(=O)c2ccccn2)cn1	i	25µM	?	i	i
O=C(O)c1c2c(nc3ccc(S(=O)(=O)N4CCC(C(=O)NC5CCCC5)CC4)cc13)CCCCC2	i	?	i	i	i
Cc1ccc([C@@H]2C[C@H]3[C@@H](CN2S(=O)(=O)c2ccc(Cl)cc2)C(=O)C[C@@H](c2ccc(C)cc2)N3S(=O)(=O)c2ccc(Cl)cc2)cc1	nt	nt	nt	i	nt
Cc1ccc(C)c(N=Nc2nc3ccccc3n2C)c1	8.9µM	i[0.501 µM]	25µM	i	16µM
CCOC(=O)c1c(NC(=O)c2noc3c2CC(C(C)(C)C)CC3)sc2c1CCCC2 (stereo not drawn)	i	2µM	79µM	i	?
CC(C)(C)Cc1c(-c2ccc(C#N)cc2)nc2c(Cl)cc(C(F)(F)F)cn12	nt	nt	nt	i	nt
CC(=O)Nc1cc(-c2ccccc2CN(C)C)cn2c(-c3ccc(F)c(Cl)c3)cnc12	nt	nt	nt	i	nt
CCOc1cccc(C(=O)Nc2ccc(N3CCCC3)cc2)c1	i	3.5µM	?	i	i
COCCN=c1scc(-c2cccs2)n1/N=C/c1ccc(O)c(O)c1O	35µM	5.6µM	8.9µM	?	?
CCN(Cc1ccccc1)Cc1cc(OC)cc(OC)c1	i	i	i	i	i
CCOC(=O)Cc1ccc(NC(=O)NCc2ccc3c(c2)CCN3C(=O)CC)cc1	i	i	i	i	i
COc1cc(C2NC(=O)c3c(sc4c3CCN(C)C4)N2)ccc1OC(=O)c1ccccc1 (stereo not drawn)	i	10µM	i	i	i
O=S(=O)(c1cccc(F)c1)N1CCN(c2nc(-c3cccnc3)nc3ccccc23)CC1	nt	nt	i	i	i
COc1cc(CN2CCN(c3ncccn3)CC2)cc(OC)c1	i	nt	i	i	i
